High-throughput results: PubChem, National Center for Advancing Translational Sciences (NCATS)
JMJD2A Tudor = qHTS Assay for Inhibitors of JMJD2A-Tudor Domain. Potency, µM (top dose mostly 114 µM), for the others: at the top dose activity change, negative = inhibition, hits mostly inhibitors. AlphaScreen JMJD2A-Tudor / H3K4me3 peptide binding. AID 504339, 2011. actives 4.4% (n = 390,000). Lysine-specific demethylase 4A (Homo sapiens), O75164; note: % is set by controls: 0 for no effect and ±100 for the full control effect; nearly all actives have a fitted effect of over 50% in size
Target sequence (O75164 whole entry, looked up, the tested form may be a part): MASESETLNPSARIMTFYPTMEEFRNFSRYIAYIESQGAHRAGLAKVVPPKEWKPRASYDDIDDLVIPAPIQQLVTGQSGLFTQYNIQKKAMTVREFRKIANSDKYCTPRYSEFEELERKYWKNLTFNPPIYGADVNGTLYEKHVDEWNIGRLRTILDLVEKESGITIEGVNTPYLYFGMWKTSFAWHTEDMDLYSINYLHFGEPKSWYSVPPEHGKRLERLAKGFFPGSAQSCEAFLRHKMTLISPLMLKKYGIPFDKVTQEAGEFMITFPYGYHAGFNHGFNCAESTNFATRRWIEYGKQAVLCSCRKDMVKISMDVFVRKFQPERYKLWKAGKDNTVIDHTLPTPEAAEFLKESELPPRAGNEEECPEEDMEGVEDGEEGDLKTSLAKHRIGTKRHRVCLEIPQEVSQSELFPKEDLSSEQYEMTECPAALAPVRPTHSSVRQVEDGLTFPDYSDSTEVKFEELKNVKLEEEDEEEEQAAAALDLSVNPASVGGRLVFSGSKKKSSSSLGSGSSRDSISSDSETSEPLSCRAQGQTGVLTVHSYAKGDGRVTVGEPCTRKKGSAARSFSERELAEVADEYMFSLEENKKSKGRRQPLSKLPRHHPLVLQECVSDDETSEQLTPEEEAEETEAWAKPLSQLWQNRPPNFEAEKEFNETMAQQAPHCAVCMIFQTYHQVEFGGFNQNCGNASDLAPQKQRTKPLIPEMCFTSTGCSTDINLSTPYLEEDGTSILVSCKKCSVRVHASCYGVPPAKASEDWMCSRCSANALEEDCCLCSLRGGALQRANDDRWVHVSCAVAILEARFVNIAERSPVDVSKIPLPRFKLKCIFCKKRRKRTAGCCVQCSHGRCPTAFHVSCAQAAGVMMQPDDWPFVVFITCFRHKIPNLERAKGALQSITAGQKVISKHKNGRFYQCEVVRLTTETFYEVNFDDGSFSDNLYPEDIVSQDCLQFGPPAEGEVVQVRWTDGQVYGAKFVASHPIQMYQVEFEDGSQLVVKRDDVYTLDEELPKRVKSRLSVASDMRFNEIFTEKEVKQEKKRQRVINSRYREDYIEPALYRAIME
BAZ2B block = qHTS Assay for Inhibitors of BAZ2B; Bromodomain adjacent to zinc finger domain protein 2B (Homo sapiens), Q9UIF8; AlphaScreen BAZ2B-H3K14Ac peptide displacement; Potency, µM (highest dose often 114 µM), for the others: at the top dose activity change, negative = inhibition, hits mostly inhibitors; actives 4.4% (n = 360,000); note: % is set by controls: 0 for no effect and ±100 for the full control effect; nearly all actives have a fitted effect of over 60% in size
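Multi-concentration screen (max 110 uM) measuring displacement of acetylated histone H3 peptide from BAZ2B by AlphaScreen, using 50 nM protein, 50 nM peptide and 10 ug/mL streptavidin donor plus Ni-chelate acceptor beads.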
Sfp PPTase inh = qHTS Assay for Inhibitors of Bacillus subtilis Sfp phosphopantetheinyl transferase (PPTase) | actives 3.5% (n = 310,000) | 4'-phosphopantetheinyl transferase ffp (Bacillus subtilis), Q9F4F7 | Potency, µM, without a hit: largest response in the series, negative = inhibition, most hits filed as inhibitors | AID 1490, 2009 | Biochemical Sfp PPTase activity, qHTS;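 note: the enzyme is Sfp with the accession as filed and its product quenches rhodamine fluorescence; 0% = enzyme reaction without inhibitor and -100% = no enzyme wells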
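Sfp 15 nM + cpd, 15 min RT; start w/ rhodamine-CoA 5 uM, BHQ-2-YbbR 12.5 uM (final); 50 mM Hepes pH 7.6, 10 mM MgCl2, 0.01% NP-40, 0.01% BSA; read 525/598 nm at 0 and 30 min.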
L3MBTL1 inh = qHTS Assay for the Inhibitors of L3MBTL1 | Lethal(3)malignant brain tumor-like protein 1 (Homo sapiens), Q9Y468 | AlphaScreen L3MBTL1–H3K9me1 peptide binding | Potency, µM (titrated, usually from 57.1 µM), inactives show top-dose activity, negative = inhibition, actives largely listed as inhibitors | actives 0.66% (n = 230,000) | AID 485360, 2010; note: % is set by controls: 0 for no effect and ±100 for the full control effect; nearly all actives have a fitted effect of over 60% in size
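L3MBTL1 (50 nM) pre-complexed 30 min with biotinylated H3(1-15)K9me1 peptide (75 nM), then compounds added for 30 min at room temperature; AlphaScreen streptavidin donor/nickel chelate acceptor beads (10 ug/mL final) read after 30 min dark incubation.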
G9a inh = qHTS Assay for Inhibitors of Histone Lysine Methyltransferase G9a; Potency, µM (doses to about 102 µM), without a hit: at the top dose activity, negative = inhibition, most hits filed as inhibitors; G9a H3K9 monomethylation, AlphaScreen, 2 h; actives 8.8% (n = 350,000); note: % is set by controls: 0 for no effect and ±100 for the full control effect; nearly all actives have a fitted effect of over 75% in size
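Step 1: enzyme (final 20 nM) with compound, 15 min RT. Step 2: substrate peptide 500 nM and SAM 20 uM, 2 h RT. Step 3: anti-H3K9me1 antibody and AlphaScreen beads, 10 min, then plate read.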
HP1b chromo inh = HTS for Inhibitors of HP1-beta Chromodomain Interactions with Methylated Histone Tails. Chromobox protein homolog 1 (Homo sapiens), P83916. AlphaScreen HP1-beta / biotin-H3K9me3 peptide binding. actives 0.56% (n = 390,000). Potency, µM (top dose mostly 114 µM), without a hit: at the highest dose activity change, negative = inhibition, actives largely listed as inhibitors; note: nearly all actives have a fitted effect of over 70% in size
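AlphaScreen: HP1-beta (50 nM) preformed 30 min with biotin-H3(1-18)K9me3 peptide (50 nM) in PBS pH 7.4, 0.01% Tween-20. Compound added for 30 min at RT, then streptavidin donor/nickel chelate acceptor beads (10 ug/mL) for 30 min.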
Starred values were filed as active, the others as inactive; ? = inconclusive; nt = no result shown; [ ] = remark or other dose. A selection: hits, their analogues and other compounds. The true share with any hit is near 12%. Calls come from the whole dose curve; as a rule, active = well fitted curve in the direction sought with a large enough effect; inconclusive = small, poorly fitted or top-dose-only effect, or another doubt; inactive = no such curve, though single readings can be large; an effect the other way counts as inactive or inconclusive. Potency is the fitted concentration of half-maximal effect.

SMILES	JMJD2A Tudor	BAZ2B block	Sfp PPTase inh	L3MBTL1 inh	G9a inh	HP1b chromo inh
CCc1ccc(NC(=O)Cn2ccn(Cc3ccccc3OC)c(=O)c2=O)cc1	-22.0%	-9.9%	nt	nt	-1.0%[59 µM]	8.8%
COc1ccc(N2CCN(c3ccc(N4C(=O)COCC4=O)cc3[N+](=O)[O-])CC2)cc1	-32.4%	?	12.0%	-5.3%	50.1µM*	-13.8%
Cc1[nH]ccc(=O)c1OCc1c(Cl)cccc1Cl	-2.3%	-1.3%	6.1%	-7.4%	?	29.5%
O=C(CN1CCN(C(c2ccccc2)c2ccccc2)CC1)N1CCOCC1	17.8µM*	50.1µM*	-10.5%	-0.6%	8.91µM*	17.9%
N#Cc1nc(COc2ccc(Br)cc2)oc1NCCN1CCOCC1	-26.8%	?	2.9%	-7.1%	50.1µM*	13.1%
O=C(Nc1cc(Cl)cc(Cl)c1)c1cc(S(=O)(=O)N2CCc3ccccc3C2)ccc1F	-12.5%	0.4%	nt	nt	-0.6%[59 µM]	34.9%
O=C(COc1ccccc1Cl)NCc1ccco1	-5.6%	1.2%	6.7%	1.7%	-12.1%	11.5%
Cc1ccc(S(=O)(=O)N(C(=O)c2ccncc2)c2ccc(OC(=O)c3ccncc3)c3ccccc23)cc1	39.8µM*	-35.1%	25.1µM*	-19.7%	8.91µM*	-27.5%
CC1=Nc2ncnn2C(c2ccccc2)/C1=N\O (configuration not stated)	-11.6%	?	-1.3%	7.5%	50.1µM*	18.7%
O=C1CCSC2(C(=O)N(Cc3ccc(F)cc3)c3ccccc32)N1c1ccc(Cl)cc1 (configuration not stated)	-32.4%	-16.4%[57.1 µM]	nt	nt	?	12.2%
S=C(Nc1ccccc1)c1nc2ccccc2s1	39.8µM*	-37.9%	15.4%	-16.4%	?	?
O=C(Oc1ccc2c(c1)OCO2)c1cc2c(s1)CCC2	31.6µM*	-126.4%	-5.2%	-90.5%	-31.0%[59 µM]	?
O=C(NC1CCCCCC1)C(=O)NC1CC1	-2.1%	?	4.2%	5.5%	nt	46.1%
CN(Cc1cccs1)C(=O)CCc1c[nH]c2ccccc12	-28.9%	-31.7%	4.6%	-10.5%	-23.5%	14.2%
COc1ccc(N2CCN(c3ccc(N4C(=O)CC(C)C4=O)cc3[N+](=O)[O-])CC2)cc1 (configuration not stated)	?	?	17.4%	-19.5%	39.8µM*	-29.3%
Cc1ccc(/C=C/C(=O)N2CCN(S(=O)(=O)c3cccs3)CC2)o1	-34.4%	-36.2%	14.1µM*	nt	7.94µM*	-11.2%
CN1C(=O)c2oc3ccccc3c(=O)c2C1c1ccncc1 (configuration not stated)	56.2µM*	-22.9%	?	1.4%	8.91µM*	9.7%
CC(=O)Nc1sc(N/N=C/c2ccccc2)nc1-c1ccc(C)cc1	?	?	-3.6%	-17.2%	15.8µM*	?
O=C1C(Nc2ccccc2)=CC(c2ccc(O)cc2)N1c1ccccc1 (configuration not stated)	-8.1%[11.4 µM]	?	?	-2.9%	nt	64.5%
O=C(Nc1ccc(NC(=S)NC(=O)c2cccs2)cc1)c1ccco1	-22.5%	-30.8%	-25.5%	-18.2%	50.1µM*	18.3%
COc1ccc(-c2cn3nc(N4CCCC(C(=O)NCc5ccccc5C)C4)sc3n2)cc1 (configuration not stated)	?	-10.8%	nt	nt	?	-16.9%
COCCCNC(=O)C1CCCN(S(C)(=O)=O)C1 (configuration not stated)	-1.3%	-12.0%	-26.2%	-0.6%	70.8µM*	25.4%
CCc1ccc(S(=O)(=O)N2CCCC(N3CCN(c4ccc(OC)cc4)CC3)C2)cc1 (configuration not stated)	39.8µM*	14.1µM*	12.9%	nt	39.8µM*	?
O.O.[Mn].[Mn].[Mn].[OH-].[OH-]	nt	nt	-10.8%	nt	nt	nt
Cc1ccc(Cl)c2c1NC(=O)C2(O)CC(=O)c1ccccc1O (configuration not stated)	5.0%	-13.0%	2.6%	-3.5%	14.1µM*	18.6%
SMILES	JMJD2A Tudor	BAZ2B block	Sfp PPTase inh	L3MBTL1 inh	G9a inh	HP1b chromo inh
CCOC(=O)c1c(NC(=O)C[n+]2ccc(Cc3ccccc3)cc2)sc(C)c1C	-24.3%	-27.2%	25.1µM*	-11.3%	44.7µM*	0.6%
Oc1ccccc1/C=N/Nc1nc2ccccc2o1	-23.9%	-1.6%	10.9%	-10.8%	nt	31.3%
Cc1ccc(CNc2ncnc3ccc(-c4c(C)noc4C)cc23)cc1	-12.4%	nt	-3.2%	nt	nt	nt
O=C(NCCc1csc(-c2cccnc2)n1)c1cccc(C(F)(F)F)c1	1.0%	-6.6%	nt	nt	3.4%[59 µM]	4.6%[57 µM]
CCOC(=O)c1ccc(NS(=O)(=O)c2ccc3c(c2)CCN3C(=O)CC)cc1	-15.8%	-14.3%	nt	nt	?	10.2%
CCOC(=O)c1cccc(NC(=O)CCc2c(C)nc3cc(-c4ccc(Cl)cc4)nn3c2C)c1	-10.1%	-14.9%	nt	nt	-18.9%[59 µM]	28.0%
Fc1ccc2c(c1)C1C=CCC1C(c1cc3c(cc1Br)OCO3)N2 (configuration not stated)	44.7µM*	-36.1%[57.1 µM]	?	-26.1%	-38.8%[12.7 µM]	-24.2%
CC(C)CC(=O)N1CCN(Cc2ccc(C(F)(F)F)cc2)CC1	28.2µM*	?	?	60.3%	nt	?
CCc1ccc(-c2nc(SCC(=O)NC3CC3)n[nH]2)cc1	-6.2%	10.5%	nt	0.7%	44.7µM*	2.4%
C1=C(c2ccc(-c3ccccc3)cc2)Nc2ncnn2C1c1ccco1 (configuration not stated)	-26.5%	-12.4%	?	-0.2%	31.6µM*	24.1%
CCCCCn1cc2c(c1-c1ccc(Br)cc1)c(=O)n(C)c(=O)n2C	-11.6%	-11.0%	nt	nt	-3.3%[59 µM]	43.0%
CCOC(=O)CC1C(=O)NCCN1c1nc2ccc(C)cn2c(=O)c1/C=C1\SC(=S)N(C(C)CC)C1=O (configuration not stated)	nt	28.2µM*	?	-21.6%	nt	nt
CCCCCCNc1c([N+](=O)[O-])cc(C)cc1[N+](=O)[O-]	12.6µM*	nt	nt	nt	nt	8.91µM*
CCOC(=O)c1cccc(NC(=O)c2ccc3snnc3c2)c1	-3.0%	-23.0%	nt	nt	1.0%[59 µM]	42.5%
CCCCn1c(=NC(=O)c2cccnc2)c(C(=O)OCC)cc2c(=O)n3ccccc3nc21	-15.7%[57.1 µM]	1.2%	4.0%	2.1%	0.5%[12.7 µM]	-12.4%
